Source: the supplement of paper PMC11732987, “Enantioselective OTUD7B fragment discovery through chemoproteomics screening and high-throughput optimisation” (Communications Chemistry, 2025)

How the values were obtained:
Assay in all cases: log2 ratio of Biotin-Ahx-Ub-VS probe labelling (fragment/DMSO); higher = less target engagement (more negative = stronger competition), active = hit call of the paper (q ≤ 0.05, log2 ratio ≤ -1)
Conditions in all cases: compound concentration: 200 uM; treatment time: 3 h
USP34 = USP34 (UniProt Q70CQ2)
How it was run: (§1)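 Labelled DUBs were enriched with NeutrAvidin, digested with LysC and trypsin, and run by diaPASEF LC-MS/MS. The labelling used Biotin-Ahx-Ub-VS at 0.5 µM final for 1 h on HEK293T lysate (495 µg per sample) previously treated in triplicate with fragment at 200 µM or vehicle for 3 h. Values are average log2 fragment/vehicle ratios by unpaired t-test on global-median-normalised Spectronaut quantities of proteins with ≥2 unique peptides.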

USP36 = target: T1, USP36 (UniProt Q9P275)
T1 sequence (whole entry): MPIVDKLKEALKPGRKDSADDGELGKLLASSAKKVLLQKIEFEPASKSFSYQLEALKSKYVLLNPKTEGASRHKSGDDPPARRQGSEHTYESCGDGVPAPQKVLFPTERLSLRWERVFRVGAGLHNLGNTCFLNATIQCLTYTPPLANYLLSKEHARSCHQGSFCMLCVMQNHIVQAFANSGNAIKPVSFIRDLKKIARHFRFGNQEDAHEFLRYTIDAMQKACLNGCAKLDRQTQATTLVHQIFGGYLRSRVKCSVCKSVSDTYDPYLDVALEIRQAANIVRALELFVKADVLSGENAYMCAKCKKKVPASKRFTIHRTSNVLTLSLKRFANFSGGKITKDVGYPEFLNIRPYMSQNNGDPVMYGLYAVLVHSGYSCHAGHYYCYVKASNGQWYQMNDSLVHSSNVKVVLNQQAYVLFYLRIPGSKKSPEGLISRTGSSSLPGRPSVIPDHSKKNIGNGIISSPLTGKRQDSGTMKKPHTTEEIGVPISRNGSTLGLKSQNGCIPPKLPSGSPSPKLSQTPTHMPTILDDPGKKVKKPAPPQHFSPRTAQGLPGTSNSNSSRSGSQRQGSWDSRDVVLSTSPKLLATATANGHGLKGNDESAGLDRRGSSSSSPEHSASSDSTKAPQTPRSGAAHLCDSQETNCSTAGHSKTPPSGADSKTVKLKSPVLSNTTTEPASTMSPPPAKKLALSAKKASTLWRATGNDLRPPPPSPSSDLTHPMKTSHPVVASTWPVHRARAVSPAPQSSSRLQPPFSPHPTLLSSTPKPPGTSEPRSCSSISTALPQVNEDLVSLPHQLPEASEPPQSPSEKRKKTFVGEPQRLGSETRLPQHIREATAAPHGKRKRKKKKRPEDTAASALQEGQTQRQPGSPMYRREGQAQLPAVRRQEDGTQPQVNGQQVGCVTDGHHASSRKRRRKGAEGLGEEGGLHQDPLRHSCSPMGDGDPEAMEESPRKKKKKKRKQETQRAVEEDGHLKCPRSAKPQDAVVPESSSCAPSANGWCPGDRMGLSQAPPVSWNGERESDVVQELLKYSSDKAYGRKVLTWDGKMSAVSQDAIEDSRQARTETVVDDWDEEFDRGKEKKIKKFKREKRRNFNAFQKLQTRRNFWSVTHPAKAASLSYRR
How it was run: as §1

USP38 = target: T2, USP38 (UniProt Q8NB14)
T2 sequence (whole entry): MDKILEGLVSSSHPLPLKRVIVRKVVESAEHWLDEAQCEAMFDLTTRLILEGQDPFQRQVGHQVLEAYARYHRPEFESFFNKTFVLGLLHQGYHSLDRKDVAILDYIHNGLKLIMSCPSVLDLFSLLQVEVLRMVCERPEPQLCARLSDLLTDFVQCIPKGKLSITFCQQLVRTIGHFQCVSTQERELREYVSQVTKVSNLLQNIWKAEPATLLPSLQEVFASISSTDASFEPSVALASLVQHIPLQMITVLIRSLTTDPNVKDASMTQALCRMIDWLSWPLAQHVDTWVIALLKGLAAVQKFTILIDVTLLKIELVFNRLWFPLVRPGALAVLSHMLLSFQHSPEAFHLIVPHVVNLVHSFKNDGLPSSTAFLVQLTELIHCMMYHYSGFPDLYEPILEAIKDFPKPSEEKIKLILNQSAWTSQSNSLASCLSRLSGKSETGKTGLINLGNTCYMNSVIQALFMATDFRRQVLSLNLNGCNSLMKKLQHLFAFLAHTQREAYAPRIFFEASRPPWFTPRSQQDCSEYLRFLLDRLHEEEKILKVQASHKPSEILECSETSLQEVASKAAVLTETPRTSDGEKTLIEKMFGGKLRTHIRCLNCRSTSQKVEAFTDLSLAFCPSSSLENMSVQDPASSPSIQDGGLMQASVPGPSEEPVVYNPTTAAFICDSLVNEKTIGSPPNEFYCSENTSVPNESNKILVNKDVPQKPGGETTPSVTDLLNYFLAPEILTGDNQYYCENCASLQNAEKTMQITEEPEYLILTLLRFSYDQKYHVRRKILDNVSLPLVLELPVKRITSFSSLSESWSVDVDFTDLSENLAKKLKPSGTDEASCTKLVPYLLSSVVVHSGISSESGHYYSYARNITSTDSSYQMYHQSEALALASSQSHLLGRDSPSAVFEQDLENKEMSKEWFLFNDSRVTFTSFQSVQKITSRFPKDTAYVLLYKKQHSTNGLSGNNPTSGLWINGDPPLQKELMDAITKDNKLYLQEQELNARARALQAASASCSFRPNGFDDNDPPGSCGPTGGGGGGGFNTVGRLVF
How it was run: as §1

USP39 = target: T3, USP39 (UniProt Q53GS9)
T3 sequence (whole entry): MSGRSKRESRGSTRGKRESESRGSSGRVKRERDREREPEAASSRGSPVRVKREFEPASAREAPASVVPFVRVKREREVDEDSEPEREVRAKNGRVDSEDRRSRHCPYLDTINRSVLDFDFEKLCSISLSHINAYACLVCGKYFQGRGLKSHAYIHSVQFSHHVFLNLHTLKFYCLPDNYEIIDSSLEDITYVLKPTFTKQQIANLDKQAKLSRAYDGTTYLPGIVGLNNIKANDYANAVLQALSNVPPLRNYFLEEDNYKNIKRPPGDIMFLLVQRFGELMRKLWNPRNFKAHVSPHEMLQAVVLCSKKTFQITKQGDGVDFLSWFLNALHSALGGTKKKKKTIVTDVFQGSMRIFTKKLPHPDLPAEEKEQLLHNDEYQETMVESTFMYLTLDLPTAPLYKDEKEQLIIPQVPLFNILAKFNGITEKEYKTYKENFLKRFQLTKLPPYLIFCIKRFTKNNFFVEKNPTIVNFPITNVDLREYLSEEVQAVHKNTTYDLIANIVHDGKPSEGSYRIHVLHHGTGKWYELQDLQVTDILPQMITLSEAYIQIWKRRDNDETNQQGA
How it was run: as §1

USP4 = target: T4, USP4 (UniProt Q13107)
T4 sequence (whole entry): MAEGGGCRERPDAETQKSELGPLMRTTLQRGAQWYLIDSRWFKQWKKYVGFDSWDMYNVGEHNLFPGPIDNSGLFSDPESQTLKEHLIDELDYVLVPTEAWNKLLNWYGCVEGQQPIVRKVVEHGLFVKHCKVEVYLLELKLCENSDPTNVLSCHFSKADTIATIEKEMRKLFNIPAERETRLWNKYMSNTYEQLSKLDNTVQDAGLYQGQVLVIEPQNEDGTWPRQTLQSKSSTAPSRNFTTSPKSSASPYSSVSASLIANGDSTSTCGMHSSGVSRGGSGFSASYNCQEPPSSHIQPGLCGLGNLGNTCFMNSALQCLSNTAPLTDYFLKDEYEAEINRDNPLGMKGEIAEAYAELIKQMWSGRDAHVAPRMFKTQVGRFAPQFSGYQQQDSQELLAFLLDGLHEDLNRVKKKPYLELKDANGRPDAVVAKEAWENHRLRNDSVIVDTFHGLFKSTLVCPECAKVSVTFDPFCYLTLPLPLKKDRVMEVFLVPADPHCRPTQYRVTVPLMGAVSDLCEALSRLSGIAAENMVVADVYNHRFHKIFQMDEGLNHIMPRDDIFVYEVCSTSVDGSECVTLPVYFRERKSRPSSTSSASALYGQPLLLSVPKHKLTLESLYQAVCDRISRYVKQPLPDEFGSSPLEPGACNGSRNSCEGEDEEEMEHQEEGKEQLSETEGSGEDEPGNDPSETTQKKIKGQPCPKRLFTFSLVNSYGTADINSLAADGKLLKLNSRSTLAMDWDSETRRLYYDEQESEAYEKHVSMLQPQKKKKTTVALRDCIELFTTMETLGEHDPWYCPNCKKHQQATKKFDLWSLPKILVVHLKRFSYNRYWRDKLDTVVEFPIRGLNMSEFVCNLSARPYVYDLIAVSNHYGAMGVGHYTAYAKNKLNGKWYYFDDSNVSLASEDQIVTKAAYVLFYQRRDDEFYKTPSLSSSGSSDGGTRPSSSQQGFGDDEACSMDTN
How it was run: as §1

Measured: log2 ratio of Biotin-Ahx-Ub-VS probe labelling

Chain of USP34 (Q70CQ2 whole entry, the tested form may be a part): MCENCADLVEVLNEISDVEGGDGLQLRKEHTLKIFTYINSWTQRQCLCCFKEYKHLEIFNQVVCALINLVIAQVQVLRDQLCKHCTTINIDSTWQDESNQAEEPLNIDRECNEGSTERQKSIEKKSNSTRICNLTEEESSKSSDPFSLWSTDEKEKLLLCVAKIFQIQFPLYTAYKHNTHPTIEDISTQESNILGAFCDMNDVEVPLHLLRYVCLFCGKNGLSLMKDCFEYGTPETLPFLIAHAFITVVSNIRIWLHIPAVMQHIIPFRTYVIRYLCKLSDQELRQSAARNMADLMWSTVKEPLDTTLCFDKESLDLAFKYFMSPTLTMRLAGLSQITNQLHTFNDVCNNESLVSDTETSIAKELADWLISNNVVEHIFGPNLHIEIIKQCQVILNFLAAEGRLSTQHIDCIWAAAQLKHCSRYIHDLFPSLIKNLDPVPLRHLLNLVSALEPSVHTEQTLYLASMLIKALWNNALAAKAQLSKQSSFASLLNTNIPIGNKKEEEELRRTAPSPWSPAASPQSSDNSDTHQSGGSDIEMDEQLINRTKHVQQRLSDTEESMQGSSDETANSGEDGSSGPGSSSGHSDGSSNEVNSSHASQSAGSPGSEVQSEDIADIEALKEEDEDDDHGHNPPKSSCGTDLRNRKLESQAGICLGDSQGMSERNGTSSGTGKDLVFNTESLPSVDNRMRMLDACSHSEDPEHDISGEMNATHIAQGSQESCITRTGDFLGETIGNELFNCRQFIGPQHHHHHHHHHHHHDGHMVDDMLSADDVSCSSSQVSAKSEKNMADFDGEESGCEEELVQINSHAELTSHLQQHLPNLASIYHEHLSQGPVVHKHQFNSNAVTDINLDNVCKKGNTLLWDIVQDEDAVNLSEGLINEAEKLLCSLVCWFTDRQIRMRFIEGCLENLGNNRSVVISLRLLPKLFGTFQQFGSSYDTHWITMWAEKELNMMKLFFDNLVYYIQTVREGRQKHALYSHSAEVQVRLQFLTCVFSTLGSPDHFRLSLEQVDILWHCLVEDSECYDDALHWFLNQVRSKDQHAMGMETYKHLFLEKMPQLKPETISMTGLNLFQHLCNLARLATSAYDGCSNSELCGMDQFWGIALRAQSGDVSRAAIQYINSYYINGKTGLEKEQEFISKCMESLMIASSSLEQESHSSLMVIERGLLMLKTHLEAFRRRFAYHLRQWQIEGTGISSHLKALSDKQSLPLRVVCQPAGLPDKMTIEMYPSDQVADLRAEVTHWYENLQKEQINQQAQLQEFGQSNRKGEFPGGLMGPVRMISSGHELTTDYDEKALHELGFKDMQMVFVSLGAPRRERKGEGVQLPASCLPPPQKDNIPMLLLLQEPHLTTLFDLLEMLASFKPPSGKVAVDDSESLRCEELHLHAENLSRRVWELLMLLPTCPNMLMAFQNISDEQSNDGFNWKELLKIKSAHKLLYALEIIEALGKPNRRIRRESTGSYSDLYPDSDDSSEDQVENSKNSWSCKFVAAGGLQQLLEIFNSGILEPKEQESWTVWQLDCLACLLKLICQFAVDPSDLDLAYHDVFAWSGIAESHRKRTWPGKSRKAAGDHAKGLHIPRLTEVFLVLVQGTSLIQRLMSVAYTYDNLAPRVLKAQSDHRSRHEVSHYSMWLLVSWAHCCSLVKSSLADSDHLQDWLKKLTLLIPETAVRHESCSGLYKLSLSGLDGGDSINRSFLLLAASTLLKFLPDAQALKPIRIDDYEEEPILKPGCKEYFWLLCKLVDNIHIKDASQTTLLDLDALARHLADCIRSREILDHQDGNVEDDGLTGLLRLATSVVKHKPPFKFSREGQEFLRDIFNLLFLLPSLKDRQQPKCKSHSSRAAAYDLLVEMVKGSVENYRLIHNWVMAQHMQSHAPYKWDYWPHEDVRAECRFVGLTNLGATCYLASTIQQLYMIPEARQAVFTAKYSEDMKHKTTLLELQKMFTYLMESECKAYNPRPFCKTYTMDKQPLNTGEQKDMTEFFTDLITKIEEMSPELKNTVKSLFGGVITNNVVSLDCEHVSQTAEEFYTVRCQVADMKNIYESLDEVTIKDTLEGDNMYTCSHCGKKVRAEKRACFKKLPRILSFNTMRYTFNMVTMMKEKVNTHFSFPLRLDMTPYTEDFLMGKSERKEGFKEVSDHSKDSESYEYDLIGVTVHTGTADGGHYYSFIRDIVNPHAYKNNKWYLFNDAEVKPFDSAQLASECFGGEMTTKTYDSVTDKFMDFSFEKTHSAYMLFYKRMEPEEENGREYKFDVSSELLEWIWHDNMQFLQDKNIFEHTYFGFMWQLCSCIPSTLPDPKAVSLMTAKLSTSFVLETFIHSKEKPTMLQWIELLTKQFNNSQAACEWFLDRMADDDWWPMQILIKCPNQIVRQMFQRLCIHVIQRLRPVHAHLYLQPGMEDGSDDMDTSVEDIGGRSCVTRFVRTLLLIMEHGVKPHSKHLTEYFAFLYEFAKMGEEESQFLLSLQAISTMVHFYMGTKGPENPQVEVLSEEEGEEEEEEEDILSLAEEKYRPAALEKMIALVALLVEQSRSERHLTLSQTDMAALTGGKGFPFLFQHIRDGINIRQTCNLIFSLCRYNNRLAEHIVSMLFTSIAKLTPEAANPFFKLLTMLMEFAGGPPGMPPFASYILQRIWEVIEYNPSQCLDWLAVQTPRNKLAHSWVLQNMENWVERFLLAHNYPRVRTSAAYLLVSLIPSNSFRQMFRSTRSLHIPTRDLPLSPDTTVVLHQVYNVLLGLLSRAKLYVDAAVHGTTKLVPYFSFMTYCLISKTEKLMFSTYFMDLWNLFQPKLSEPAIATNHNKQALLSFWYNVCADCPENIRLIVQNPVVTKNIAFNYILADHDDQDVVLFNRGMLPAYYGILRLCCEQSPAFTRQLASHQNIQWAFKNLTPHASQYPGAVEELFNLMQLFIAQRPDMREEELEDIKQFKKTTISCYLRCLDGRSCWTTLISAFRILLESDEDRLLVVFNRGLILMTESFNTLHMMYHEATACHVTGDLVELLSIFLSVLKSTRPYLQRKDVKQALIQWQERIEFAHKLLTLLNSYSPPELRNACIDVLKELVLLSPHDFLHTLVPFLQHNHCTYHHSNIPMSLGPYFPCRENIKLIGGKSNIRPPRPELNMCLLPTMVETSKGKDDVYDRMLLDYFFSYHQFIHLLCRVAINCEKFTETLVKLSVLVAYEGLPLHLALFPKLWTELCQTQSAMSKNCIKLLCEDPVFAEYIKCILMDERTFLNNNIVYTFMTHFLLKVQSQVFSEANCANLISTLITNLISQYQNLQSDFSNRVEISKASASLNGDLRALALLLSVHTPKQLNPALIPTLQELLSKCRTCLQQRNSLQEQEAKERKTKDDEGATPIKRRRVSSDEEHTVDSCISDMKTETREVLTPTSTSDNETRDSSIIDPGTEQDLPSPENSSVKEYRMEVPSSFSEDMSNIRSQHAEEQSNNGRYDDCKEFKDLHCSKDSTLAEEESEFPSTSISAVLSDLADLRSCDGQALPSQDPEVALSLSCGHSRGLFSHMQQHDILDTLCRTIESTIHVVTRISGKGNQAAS

C[C@H]1CN(C(=O)CCl)CCN1C(=O)c1cnn(C)c1.Cl
inactive: USP34 -0.052 | USP36 -0.171 | USP38 -0.0453 | USP39 0.0473 | USP4 -0.115
